Experimental data taken from PubChem BioAssay AID1076 (NMMLSC, 2008).
Active and inactive are the calls of the source.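 How the source made its calls: active means cell event count below 40, meaning activity score above 60 where score is 100 minus count; inactive means the rest.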

Test: LNCaP cell loss by flow event count, confirmation, cytotoxicity control for prostate differentiation activator project, single point (AID 1076);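 further: counts scatter-gated live cells after medium removal discards detached dead cells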
Settings: flow cytometry event count, 4 d, stronger effect = lower value

Compound | cell event count (at 100 µM) | cell event count (event count, at 10 µM)
COc1ccc(-c2noc(CCC(=O)NCCCN3CCC(C)CC3)n2)cc1 | 63 (inactive) | 136
c1ccc(N2CCN(c3nnc(Cc4cccnc4)c4ccccc34)CC2)nc1 | 40 (inactive) | 434
CCN1C(=O)OC2(CCCCC2)C1(C)O (stereo unspecified) | 230 (inactive) | 174
COc1ccccc1N1CCN(Cc2cc(Br)c(O)c3ncccc23)CC1 | 17 (active) | 35.5
CN(CC(=O)Nc1ccc2c(c1)OCCO2)S(=O)(=O)c1cccc2cccnc12 | 95 (inactive) | 156
Cc1ccccc1-c1nc(CN2CCC(C(=O)NCCCN3CC(C)CC(C)C3)CC2)c(C)o1 (stereo unspecified) | 11 (inactive) | 102
COc1ccc(CCNC(=O)C2CCN(Cc3nc(-c4ccccc4C)oc3C)CC2)cc1OC | 1 (inactive) | 188
CCn1c(C(=O)NCCCN2CCc3ccccc3C2)cc2sccc21 | 16 (inactive) | 380
CCN(CCNC(=O)C1CCN(Cc2nc(-c3ccc(Cl)cc3)oc2C)CC1)c1ccccc1 | 24 (inactive) | 391
Cc1oc(-c2ccc(Cl)cc2)nc1CN1CCCC(C(=O)NCCCN2CCOCC2)C1 (stereo unspecified) | 42 (inactive) | 182
Cc1oc(-c2ccccc2F)nc1CN1CCC(C(=O)NC2CCCCCCC2)CC1 | 6 (inactive) | 90
CCS(=O)(=O)N1CCC(C(=O)NCCCN2CCN(c3ccccc3F)CC2)CC1 | 135 (inactive) | 70.5
c1cncc(-c2nc3ccccc3o2)c1 | 49 (inactive) | 89.5
Cc1oc(-c2ccc(Cl)cc2)nc1CN1CCCC(C(=O)NCc2ccccn2)C1 (stereo unspecified) | 34 (inactive) | 168
COc1ccc(N2CCN(CCCNC(=O)CN3CCN(Cc4ccccc4C)C3=O)CC2)cc1 | 19 (inactive) | 87.5
Cc1ccc(C2=Nc3ccccc3NC(C)(c3ccc(C)o3)C2)o1 (stereo unspecified) | 324 (inactive) | 120
CCOC(=O)N1CCN(C(=O)Cc2ccc(-n3c(=O)[nH]c4ccccc4c3=O)cc2)CC1 | 302 (inactive) | 265
Cc1oc(-c2ccc(Cl)cc2)nc1CN1CCC(C(=O)N2CCN(Cc3ccccc3)CC2)CC1 | 3 (inactive) | 224
COc1ccc(CCN2CCC(Nc3nc4ccccc4n3Cc3ccc(F)cc3)CC2)cc1 | 11 (inactive) | 728

Compound | cell event count (at 100 µM) | cell event count (event count, at 10 µM)
CCn1c(=O)cc(SCC(=O)NCCCN2CCN(c3ccc(F)cc3)CC2)c2ccccc21 | 14 (inactive) | 241
COc1cccc(-c2cc(C(=O)N3CCCc4ccccc43)no2)c1 | 9 (inactive) | 336
COCCn1c(=O)[nH]c2cc(C(=O)NCCCN3CCN(c4ccc(F)cc4)CC3)ccc2c1=O | 140 (inactive) | 194
CC1=C(n2nnc3ccccc32)C(c2ccccc2)C(C#N)=C(N)O1 (stereo unspecified) | 96 (inactive) | 97.5
Cc1ccc(-n2nc3cc(Cl)c(NC(=O)c4ccco4)cc3n2)cc1 | 333 (inactive) | 236
CCCNC(=O)C1CN(S(=O)(=O)c2ccccc2)CCN1S(=O)(=O)c1ccccc1 (stereo unspecified) | 120 (inactive) | 67
O=C(CSc1c[nH]c2ccccc12)N1CCOCC1 | 297 (inactive) | 149
Cc1oc(-c2ccccc2F)nc1CN1CCC(C(=O)NCc2cccnc2)CC1 | 290 (inactive) | 364
Cc1ccc(CN2CCSc3ccc(C(=O)N4CCN(c5ncccn5)CC4)cc32)cc1 | 129 (inactive) | 266
COc1cc(C(=O)NCc2nnc(SCC(=O)NCc3ccccc3)o2)cc(OC)c1OC | 104 (inactive) | 134
Nc1cccc2cnccc12 | 241 (inactive) | 168
COc1ccc(Cc2nc(-c3ccc(-n4cccc4)cc3)no2)cc1OC | 17 (active) | 28
CCOc1ccc(-c2cc(C(=O)NCCCN3CCN(CC)CC3)c3ccccc3n2)cc1 | 39 (inactive) | 156
CN1CCN(c2cc3c(c4c2[nH]c2ccccc24)C(=O)CC(C)(C)C3)CC1 | 31 (inactive) | 231
COc1ccc(-c2cc3c(=O)n(CC(=O)NC4CCN(Cc5ccccc5)CC4)ncn3n2)cc1 | 180 (inactive) | 257
CCc1nnc(NC(=O)CSc2nc3ccccc3s2)s1 | 209 (inactive) | 142
COc1cc(C2C3=C(Nc4ncnn42)c2ccccc2CC3)cc(OC)c1OC (stereo unspecified) | 295 (inactive) | 428
COc1cccc(Oc2cnc(N)nc2-c2ccc(OC)cc2O)c1 | 9 (inactive) | 180
CC(C)Cc1nc2oc3c(N4CCN(CCO)CC4)ncnc3c2c2c1CCCC2 | 3 (inactive) | 120
